# From PubChem BioAssay AID1981 (Southern Research Specialized Biocontainment Screening …, 2009)
# Screen size: about 2,200 compounds; about 480 (22%) were called active. The list is a sample of the results. Measured potencies and affinities stand elsewhere. Values without a mark were called inactive. How the calls were made is not given here.
# Assay: S. Typhimurium GFP fluorescence modified counterscreen for PhoP regulon inhibitor project dose response (AID 1981);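 further: 0% = induced DMSO wells and 100% = uninduced wells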
# Conditions: 4 h; series mostly up to 150 µM; inhibition: at the top concentration
row,Compound,inhibition [%]
1,Cc1ccc(C=Nc2ccccc2C(N)=O)s1,-22
2,CC(=O)Nc1ccc(-c2nnc(SCc3c(C)cc(C)cc3C)n2C)cc1,8.18
3,O=C(NCc1cccs1)c1cccc(Nc2nc3ccc(Br)cc3[nH]2)c1,5.95
4,Nc1c(C(=O)NCCc2ccc(Cl)cc2)sc2ccc(S(=O)(=O)N3CCCCC3)cc12,2
5,CCCCCCCCNc1ncnc2ccccc12,21.5
6,Clc1ccc(OCCn2ccnc2)c(Br)c1,4.2
7,Cc1ccc(N2C(=O)CC(Nc3ccccc3)C2=O)cc1 (centres undefined),-5.83
8,COC(=O)c1sccc1N/N=C(\C)c1ccc(F)c(Cl)c1,4.52
9,CCN(CC(=O)N1CCN(Cc2ccccc2)CC1)S(=O)(=O)c1ccc(F)cc1,-7.07
10,O=C(Nn1c(O)c(C=C2N=c3ccccc3=N2)sc1=S)c1ccc(Cl)cc1,-10.5
11,C=CCn1c(SCC(=O)Nc2nnc(CC)s2)nnc1-c1cccnc1,-22.6
12,CN(c1ccccc1)S(=O)(=O)c1ccc(C(=O)Nc2nnc(-c3ccc(F)cc3)o2)cc1,-10.1
13,Cc1ccc(C)c(NC(=O)C(Sc2nnc(-c3cccs3)o2)c2ccccc2)c1 (centres undefined),3.64
14,Cc1cc(-c2c(C)n([O-])c(C)c(C)[n+]2=O)ccc1F,-12.9
15,COc1cc(C(=O)NC(=S)Nc2ccc3oc(=O)ccc3c2)cc(OC)c1OC,-16.2
16,CC1(C)CC(=O)C2=C(C1)OC1=C(C(=O)CC(C)(C)C1)C2c1ccc(O)cc1O,17.2
17,Cc1cc(Nc2ccccc2F)n2ncnc2n1,-1.64
18,C/C(=N\N=C(/N)SC1CC(=O)N(c2cccc(Cl)c2)C1=O)c1cccs1 (centres undefined),6.99
19,CCCCCCNCc1cccc(Br)c1,-5.86
20,Cc1ccccc1NC(=O)Nc1cccs1,0.01
21,O=C(c1cc(-c2cccs2)nc2ccccc12)N1CCN(c2ccccc2O)CC1,39.2
22,CCC1=NNc2cccc3c(OC)ccc1c23,-16.9

row,Compound,inhibition [%]
1,O=C1Nc2ccccc2C12OCC1(CO2)COC2(OC1)C(=O)Nc1ccccc12 (centres undefined),35
2,Cc1ccc2nc(SCC(=O)NCc3ccco3)[nH]c2c1,-4.71
3,Cc1ccc(C(C)C)c(OCC(=O)N2CCN(Cc3nc4cc([N+](=O)[O-])ccc4n3C)CC2)c1,1.95
4,Cc1cc(C)cc(-n2nc(C)cc2N)c1,-5.73
5,CCCN1C(=O)SC(CC(=O)Nc2ccc(Br)cc2)C1=O (centres undefined),4.65
6,Cn1c(NCc2cccs2)nc2ccccc21,-15.4
7,CC(C)[C@@H]1CC[C@@H](C)C[C@H]1OC(=O)C[n+]1cc(-c2ccc(Cl)cc2)n2c1CCCCC2,7.76
8,CC1CCC(C(C)C)C(OC(=O)Cn2c(-c3ccc(Cl)cc3)[n+](C)c3ccccc32)C1 (centres undefined),24.2
9,NC[C@@]12CCCC1C1CCC2C1 (some centres undefined),-33.1
10,CN(C)S(=O)(=O)Oc1ccsc1C(=O)Nc1ccccc1Cl,-4.31
11,COC(=O)c1cccc(NC(=O)CCCOc2ccccc2)c1,-9.35
12,O=C(CSC1CC(=O)N(CCc2ccccc2)C1=O)Nc1cccc(Cl)c1 (centres undefined),18.6
13,Nc1ccc2nc(SCC(=O)Nc3ccc(N4CCOCC4)c(Cl)c3)sc2c1,4.06
14,Cc1cccc(NC(=O)CCC(=O)OCc2ccc(Br)cc2)c1,-11.4
15,Cc1nc2ccccc2n1CC(=O)N/N=C\C=C\c1ccccc1,3.06
16,O=C(CCN1C(=O)c2ccccc2C1=O)Nc1ccc(-c2cn3ccsc3n2)cc1,-5.3
17,CC(C)(C)n1ncc2c(=O)n(CC(=O)Nc3ccc4c(c3)OCO4)cnc21,4.98
18,O=C1NC(=Nc2ccccc2)/C(=C/c2ccco2)S1,14.3
19,COC(=O)c1ccc(CSc2nnnn2-c2ccccc2)o1,-0.29
20,O=C1c2ccccc2C(=O)N1CCCc1nc(-c2ccccn2)no1,1.57
21,O=C(/C=C/c1ccccc1)N/C(=C/c1ccccc1)C(=O)N1CCOCC1,-23
22,C=CCOc1ccc(Br)cc1/C=N/O,-2.94

row,Compound,inhibition [%]
1,CCCOc1ccc(Br)cc1CSC(=N)N,39.9
2,COC(=O)c1ccc(NC(=O)c2ccc(N(C)S(C)(=O)=O)cc2)cc1,1.77
3,CC1CCCCN1CCNS(=O)(=O)c1ccc2c(c1)oc(=O)n2C (centres undefined),-2.5
4,O=C1NC2=C(CCc3ccccc32)C(c2ccc(Br)cc2)N1 (centres undefined),-14.1
5,Cc1ccccc1NC(=O)c1ccc(-n2cncn2)nc1,2.26
6,CCc1nc2ccccc2c2nc3ccccc3n12,-2.87
7,CCOC(=O)CC(=O)CSc1nc2c(c(C)c1C#N)CCC2,-1.08
8,N/C(=N\c1nc2ccccc2o1)NC(=O)c1ccccc1F,-12.1
9,Oc1ccc(/C=N/n2cnn(Cc3ccccc3Cl)c2=S)c(O)c1,3.42
10,O=C(N/N=C/c1ccc(O)cc1O)/C(=C/c1ccccc1)CCO,7.5
11,CC(=O)Nc1cc(N=Cc2ccc(O)cc2O)c(Cl)cc1Cl,33.6
12,Oc1ccc(/C=N/NC2=NCCCCC2)c(O)c1,5.44
13,CC1C(=O)NN=C1C(=O)N/N=C\c1ccc(O)cc1O (centres undefined),-28.1
14,Cc1ccc2nc(SCCCCOc3ccccc3)[nH]c2c1,-12.1
15,CCOC(=O)CN1C(=O)C(C)(C)Oc2ccc(C(=O)Nc3ccccc3OC)cc21,-3.35
16,O=C(Nc1cc(C(F)(F)F)ccc1N1CCOCC1)c1ccc(Br)o1,-20.1
17,COc1ccc(C)cc1NC(=O)C(Sc1nnc(-c2ccncc2)n1-c1ccc(Cl)cc1)c1ccccc1 (centres undefined),-3.05
18,Cc1ccc(N=Cc2sc(O)c3ccccc23)cc1,-19.9
19,O=C1CSC(=S)N1c1ccc(F)cc1,18.8
20,CC(=O)Nc1nc(-c2ccc(Cl)cc2)nc(C)c1C(C)=O,-11.7
